Source: PubChem BioAssay (NCI)
“And” between values parts separate entries of the source, which are not always exact repeats. Equal entries are not always repeated. About 83,000 compounds went through this panel and 20% of them were active in at least one assay; those are over-represented in the sample as a whole.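 A percent growth of 40 corresponds to 60% growth inhibition; 0 means no net growth; -100 means all cells died. Active threshold: below 10.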 The source made the active and inactive calls.

Experiments:
Test in all cases: NCI-60 one-dose screen, 48 h (100 = growth as untreated, 0 = no growth, -100 = all killed)
[1] = tested on: NCI-H23 lung
[2] = tested on: NCI-H226 lung
[3] = tested on: NCI-H322M lung
[4] = tested on: HOP-62 NSCLC
[5] = tested on: NCI-H460 lung
[6] = tested on: HOP-92 NSCLC; conditions: 10 µM unless noted
[7] = tested on: NCI-H522 lung; conditions: 10 µM unless noted
[8] = tested on: A549/ATCC NSCLC
[9] = tested on: 786-0 renal
[10] = tested on: COLO 205 colon

Measured: growth

Nc1nc(N)c2cc(S(=O)(=O)c3ccccc3)ccc2n1
inactive: [1]; 10 µM unless noted 45% and 40.9% | [2]; 10 µM unless noted 63.2% and 79.3% | [3]; 10 µM unless noted 43.6% and 41.5% | [4]; 10 µM unless noted 54.8% and 46.3% | [5]; 10 µM unless noted 18.3% and 14.7% | [6] 64.9% and 92.5% | [7] 46.2% and 68.9% | [8]; 10 µM unless noted 13.4% and 25.7% | [9]; 10 µM unless noted 29.5% and 26.8% | [10]; 10 µM unless noted 53.7% and 58.3%

O=COCCCc1ccccc1
inactive: [1]; 10 µM unless noted 109% | [2]; 10 µM unless noted 95.4% | [3]; 10 µM unless noted 104% | [4]; 10 µM unless noted 86.4% | [5]; 10 µM unless noted 107% | [6] 84.9% | [7] 80.5% | [8]; 10 µM unless noted 83.7% | [9]; 10 µM unless noted 105% | [10]; 10 µM unless noted 106%

O=c1ccn2c(n1)OC1CC2OC1COC(c1ccccc1)(c1ccccc1)c1ccccc1 (stereo not given)
inactive: [1]; 10 µM 116% | [1]; 100 µM 99.6% | [2]; 10 µM 102% | [2]; 100 µM 90.5% | [3]; 10 µM 106% | [3]; 100 µM 49.9% | [4]; 10 µM 99.6% | [4]; 100 µM 96.3% | [5]; 10 µM 106% | [5]; 100 µM 94.5% | [6] 72.4% [100 µM] | [7] 60.7% [100 µM] | [8]; 10 µM 93.5% | [8]; 100 µM 83% | [9]; 10 µM 113% | [9]; 100 µM 86.1% | [10]; 10 µM 112% | [10]; 100 µM 115%

COCCNC(C)=O
inactive: [1]; 10 µM unless noted 107% | [2]; 10 µM unless noted 90.3% | [3]; 10 µM unless noted 108% | [4]; 10 µM unless noted 98.4% | [5]; 10 µM unless noted 102% | [6] 102% | [7] 96.6% | [8]; 10 µM unless noted 104% | [9]; 10 µM unless noted 97.5% | [10]; 10 µM unless noted 108%

S=c1nc[nH]c2nc[nH]c12
inactive: [1]; 10 µM 31.9% | [1]; 50 µM 21.3% | [2]; 10 µM unless noted 46.3% | [5]; 10 µM 45.3% | [5]; 50 µM 26.9% | [6] 51% [50 µM] | [8]; 10 µM 84.8% | [8]; 50 µM 48.2% | [9]; 10 µM 17.3% | [9]; 50 µM 25.9% | [10]; 10 µM 35.2%
active: [10]; 50 µM 6.94%

O=C1Cc2ccccc2C(=O)N1
inactive: [1]; 10 µM unless noted 103% | [2]; 10 µM unless noted 101% | [3]; 10 µM unless noted 96.3% | [4]; 10 µM unless noted 84.6% | [5]; 10 µM unless noted 110% | [6] 49.9% | [7] 77.2% | [8]; 10 µM unless noted 86.1% | [9]; 10 µM unless noted 82.1% | [10]; 10 µM unless noted 99.2%

CC(=O)/C(N=Nc1ccc(S(=O)(=O)c2ccc(N=N/C(C(C)=O)=C(/C)O)cc2)cc1)=C(\C)O
inactive: [1]; 10 µM unless noted 97.6% | [2]; 10 µM unless noted 114% | [3]; 10 µM unless noted 106% | [4]; 10 µM unless noted 103% | [5]; 10 µM unless noted 93.2% | [6] 90.3% | [7] 105% | [8]; 10 µM unless noted 105% | [9]; 10 µM unless noted 112% | [10]; 10 µM unless noted 113%

COC(=O)C(Cc1cn(C(C)=O)c2ccccc12)P(=O)(OC)OC (stereo not given)
inactive: [1]; 10 µM unless noted 98.5% | [2]; 10 µM unless noted 91.5% | [3]; 10 µM unless noted 101% | [4]; 10 µM unless noted 93.3% | [5]; 10 µM unless noted 98.1% | [6] 98.8% | [7] 103% | [8]; 10 µM unless noted 106% | [9]; 10 µM unless noted 105% | [10]; 10 µM unless noted 105%

NNC(=O)Nc1ccccc1
inactive: [1]; 10 µM unless noted 100% | [2]; 10 µM unless noted 95.2% | [3]; 10 µM unless noted 96.1% | [4]; 10 µM unless noted 103% | [5]; 10 µM unless noted 104% | [6] 90.8% | [7] 107% | [8]; 10 µM unless noted 113% | [9]; 10 µM unless noted 99.8% | [10]; 10 µM unless noted 99.1%

CC(=O)Oc1cc(C(C)C)c(OCCN(C)C)cc1C
inactive: [1]; 10 µM unless noted 99.8% and 105% | [2]; 10 µM unless noted 120% and 103% | [3]; 10 µM unless noted 102% and 105% | [4]; 10 µM unless noted 110% and 97.1% | [5]; 10 µM unless noted 115% and 103% | [6] 107% | [7] 112% and 115% | [9]; 10 µM unless noted 99.6% and 104% | [10]; 10 µM unless noted 114% and 108%
-83.3% (active) and 99.8% (inactive): [8]; 10 µM unless noted
